Experimental findings from ChEMBL document CHEMBL1961873, “Compounds: GSK PKIS; Assays: Nanosyn kinase panel” (2012) are described below.

Test [1] addresses Calcium/calmodulin-dependent protein kinase type II subunit alpha (Homo sapiens) (UniProt Q9UQM7). As to conditions: at 1 µM.
Test [2] addresses Calcium/calmodulin-dependent protein kinase type II subunit delta (Homo sapiens) (UniProt Q13557). As to conditions: at 0.1 µM.
Test [3] shares this target. As to conditions: at 1 µM.
The target of test [4] is T1, Calcium/calmodulin-dependent protein kinase type IV (Homo sapiens) (UniProt Q16566).
T1 sequence (whole entry): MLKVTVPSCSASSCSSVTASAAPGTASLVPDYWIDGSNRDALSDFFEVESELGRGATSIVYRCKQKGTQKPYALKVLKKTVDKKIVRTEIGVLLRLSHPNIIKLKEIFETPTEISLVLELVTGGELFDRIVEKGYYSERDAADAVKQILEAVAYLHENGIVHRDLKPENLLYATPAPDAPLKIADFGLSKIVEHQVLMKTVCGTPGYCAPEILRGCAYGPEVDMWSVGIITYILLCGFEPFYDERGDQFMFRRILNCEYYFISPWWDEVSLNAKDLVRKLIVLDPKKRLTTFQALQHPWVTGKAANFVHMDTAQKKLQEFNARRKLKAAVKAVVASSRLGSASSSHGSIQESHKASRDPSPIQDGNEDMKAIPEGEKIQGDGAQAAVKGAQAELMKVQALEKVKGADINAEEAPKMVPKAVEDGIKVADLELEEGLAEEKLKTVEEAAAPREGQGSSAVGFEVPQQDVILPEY
As to conditions: at 0.1 µM.

For test [5], the target named is T1, Calcium/calmodulin-dependent protein kinase type IV (Homo sapiens). As to conditions: at 1 µM.
The target of test [6] is T2, Serine/threonine-protein kinase Chk1 (Homo sapiens) (UniProt O14757).
T2 sequence (whole entry): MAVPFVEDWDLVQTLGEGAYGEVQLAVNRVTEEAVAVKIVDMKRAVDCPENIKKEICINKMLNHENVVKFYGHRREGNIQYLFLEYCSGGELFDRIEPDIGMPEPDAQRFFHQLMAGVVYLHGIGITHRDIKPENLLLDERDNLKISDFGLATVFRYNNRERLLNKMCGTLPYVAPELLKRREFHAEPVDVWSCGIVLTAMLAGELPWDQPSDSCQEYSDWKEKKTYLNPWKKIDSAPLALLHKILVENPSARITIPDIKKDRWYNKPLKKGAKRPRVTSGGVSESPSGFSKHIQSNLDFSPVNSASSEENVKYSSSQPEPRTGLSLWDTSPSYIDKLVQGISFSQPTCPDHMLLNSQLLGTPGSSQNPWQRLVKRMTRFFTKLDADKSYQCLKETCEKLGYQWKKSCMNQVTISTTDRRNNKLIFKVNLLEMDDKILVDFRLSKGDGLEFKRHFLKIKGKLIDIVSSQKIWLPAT
As to conditions: at 0.1 µM.

For test [7], the target named is T2, Serine/threonine-protein kinase Chk1 (Homo sapiens). The note with it: at 1 µM.
Test [8] deals with Serine/threonine-protein kinase Chk2 (Homo sapiens) (UniProt O96017). The note with it: at 0.1 µM.
Serine/threonine-protein kinase Chk2 (Homo sapiens), sequence (O96017 whole entry): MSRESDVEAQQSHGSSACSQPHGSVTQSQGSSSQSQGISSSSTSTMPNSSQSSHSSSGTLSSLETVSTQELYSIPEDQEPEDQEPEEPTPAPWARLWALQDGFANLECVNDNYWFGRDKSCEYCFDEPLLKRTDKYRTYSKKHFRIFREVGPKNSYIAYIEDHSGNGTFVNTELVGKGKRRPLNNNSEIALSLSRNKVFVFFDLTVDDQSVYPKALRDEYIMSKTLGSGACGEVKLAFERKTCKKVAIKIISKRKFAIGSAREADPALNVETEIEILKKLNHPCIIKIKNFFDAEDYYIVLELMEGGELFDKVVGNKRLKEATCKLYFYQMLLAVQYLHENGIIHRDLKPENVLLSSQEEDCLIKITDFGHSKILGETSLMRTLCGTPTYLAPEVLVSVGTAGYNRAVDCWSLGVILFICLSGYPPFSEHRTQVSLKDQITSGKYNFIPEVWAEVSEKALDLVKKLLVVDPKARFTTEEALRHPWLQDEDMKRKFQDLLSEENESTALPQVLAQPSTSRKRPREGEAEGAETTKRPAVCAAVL
Test [9] shares this target. As to conditions: at 1 µM.
In test [10] the target is Death-associated protein kinase 1 (Homo sapiens) (UniProt P53355). The note with it: at 0.1 µM.
Death-associated protein kinase 1 (Homo sapiens), sequence (P53355 whole entry, looked up): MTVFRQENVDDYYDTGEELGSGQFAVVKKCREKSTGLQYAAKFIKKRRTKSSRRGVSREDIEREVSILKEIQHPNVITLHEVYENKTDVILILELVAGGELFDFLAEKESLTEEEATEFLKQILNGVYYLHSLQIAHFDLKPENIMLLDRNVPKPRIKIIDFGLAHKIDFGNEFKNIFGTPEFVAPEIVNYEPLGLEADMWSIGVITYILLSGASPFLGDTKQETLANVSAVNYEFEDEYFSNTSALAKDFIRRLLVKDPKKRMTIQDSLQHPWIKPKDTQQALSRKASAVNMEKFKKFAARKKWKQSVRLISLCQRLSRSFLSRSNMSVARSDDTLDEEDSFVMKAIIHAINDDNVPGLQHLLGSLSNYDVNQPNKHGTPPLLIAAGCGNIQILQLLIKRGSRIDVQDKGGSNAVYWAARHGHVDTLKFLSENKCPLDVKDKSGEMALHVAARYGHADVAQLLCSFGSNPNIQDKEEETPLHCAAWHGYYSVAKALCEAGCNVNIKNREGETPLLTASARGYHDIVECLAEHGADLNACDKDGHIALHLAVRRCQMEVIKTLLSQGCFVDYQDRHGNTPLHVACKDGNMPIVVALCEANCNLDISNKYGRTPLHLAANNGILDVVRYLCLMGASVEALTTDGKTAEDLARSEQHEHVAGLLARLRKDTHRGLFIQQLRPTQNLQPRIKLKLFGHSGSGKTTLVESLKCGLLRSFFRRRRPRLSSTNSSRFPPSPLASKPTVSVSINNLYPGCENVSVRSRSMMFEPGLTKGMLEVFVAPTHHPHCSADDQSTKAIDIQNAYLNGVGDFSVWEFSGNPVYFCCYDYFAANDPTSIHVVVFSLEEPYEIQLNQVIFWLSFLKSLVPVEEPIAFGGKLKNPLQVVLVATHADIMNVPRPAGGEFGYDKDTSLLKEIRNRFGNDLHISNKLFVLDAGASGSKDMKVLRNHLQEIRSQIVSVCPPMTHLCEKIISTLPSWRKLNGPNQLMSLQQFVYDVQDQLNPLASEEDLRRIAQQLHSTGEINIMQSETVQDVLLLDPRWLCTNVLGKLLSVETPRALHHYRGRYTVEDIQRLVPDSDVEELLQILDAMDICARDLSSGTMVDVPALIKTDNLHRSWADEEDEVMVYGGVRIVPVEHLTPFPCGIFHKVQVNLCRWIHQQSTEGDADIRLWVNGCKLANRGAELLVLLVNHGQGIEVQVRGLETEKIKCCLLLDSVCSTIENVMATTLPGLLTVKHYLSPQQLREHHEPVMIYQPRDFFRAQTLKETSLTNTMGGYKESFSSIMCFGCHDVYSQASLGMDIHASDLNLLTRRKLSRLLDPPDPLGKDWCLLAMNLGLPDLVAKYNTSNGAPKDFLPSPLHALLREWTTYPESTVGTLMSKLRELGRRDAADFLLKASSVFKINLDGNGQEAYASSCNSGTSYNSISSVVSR
Test [11] shares this target. The note with it: at 1 µM.
Test [12] has as its target T3, Serine/threonine-protein kinase DCLK2 (Homo sapiens) (UniProt Q8N568).
T3 sequence (whole entry): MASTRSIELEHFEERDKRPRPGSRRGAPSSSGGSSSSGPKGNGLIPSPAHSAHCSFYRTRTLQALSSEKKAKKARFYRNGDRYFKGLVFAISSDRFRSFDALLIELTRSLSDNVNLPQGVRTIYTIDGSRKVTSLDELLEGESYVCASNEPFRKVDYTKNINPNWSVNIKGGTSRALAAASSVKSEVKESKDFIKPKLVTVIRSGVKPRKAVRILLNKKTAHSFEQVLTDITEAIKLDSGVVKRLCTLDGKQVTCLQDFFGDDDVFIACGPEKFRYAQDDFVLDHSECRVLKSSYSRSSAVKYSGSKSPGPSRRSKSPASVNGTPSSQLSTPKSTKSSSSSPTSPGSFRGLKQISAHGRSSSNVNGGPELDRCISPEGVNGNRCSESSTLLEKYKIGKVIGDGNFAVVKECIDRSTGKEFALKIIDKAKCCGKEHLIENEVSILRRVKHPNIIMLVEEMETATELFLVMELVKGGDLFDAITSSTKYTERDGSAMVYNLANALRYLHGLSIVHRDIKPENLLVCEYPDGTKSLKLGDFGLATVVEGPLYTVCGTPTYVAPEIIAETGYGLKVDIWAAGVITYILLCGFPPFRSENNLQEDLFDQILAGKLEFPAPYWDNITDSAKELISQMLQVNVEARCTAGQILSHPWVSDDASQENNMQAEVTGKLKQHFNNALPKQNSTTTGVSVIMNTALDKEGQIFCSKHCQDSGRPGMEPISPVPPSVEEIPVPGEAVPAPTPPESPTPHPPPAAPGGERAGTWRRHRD
The note with it: at 0.1 µM.

Test [13] deals with T3, Serine/threonine-protein kinase DCLK2 (Homo sapiens). The note with it: at 1 µM.
Test [14] has as its target MAP kinase-activated protein kinase 2 (Homo sapiens) (UniProt P49137). As to conditions: at 0.1 µM.
Test [15] shares this target. The note with it: at 1 µM.
In test [16] the target is MAP kinase-activated protein kinase 3 (Homo sapiens) (UniProt Q16644). As to conditions: at 0.1 µM.
MAP kinase-activated protein kinase 3 (Homo sapiens), sequence (Q16644 whole entry, looked up): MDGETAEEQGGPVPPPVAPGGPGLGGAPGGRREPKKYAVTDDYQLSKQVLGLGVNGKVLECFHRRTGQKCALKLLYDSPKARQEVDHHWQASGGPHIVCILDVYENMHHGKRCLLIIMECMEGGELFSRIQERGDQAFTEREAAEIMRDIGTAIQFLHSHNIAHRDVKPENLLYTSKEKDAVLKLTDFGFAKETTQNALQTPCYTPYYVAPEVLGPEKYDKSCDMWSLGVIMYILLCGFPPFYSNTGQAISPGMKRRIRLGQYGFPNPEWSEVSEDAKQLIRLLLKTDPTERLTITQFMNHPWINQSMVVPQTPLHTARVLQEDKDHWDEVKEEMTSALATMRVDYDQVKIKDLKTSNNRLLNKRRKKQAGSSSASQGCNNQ
Test [17] shares this target. The note with it: at 1 µM.
Test [18] deals with Serine/threonine-protein kinase MARK1 (Homo sapiens) (UniProt Q9P0L2). The note with it: at 0.1 µM.
The target is the same in test [19]. As to conditions: at 1 µM.
The target of test [20] is MAP/microtubule affinity-regulating kinase 3 (Homo sapiens) (UniProt P27448). As to conditions: at 0.1 µM.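 Also: mean percent inhibition of MARK3 kinase activity, measured within the GSK PKIS screening panel.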
MAP/microtubule affinity-regulating kinase 3 (Homo sapiens), sequence (P27448 whole entry, looked up): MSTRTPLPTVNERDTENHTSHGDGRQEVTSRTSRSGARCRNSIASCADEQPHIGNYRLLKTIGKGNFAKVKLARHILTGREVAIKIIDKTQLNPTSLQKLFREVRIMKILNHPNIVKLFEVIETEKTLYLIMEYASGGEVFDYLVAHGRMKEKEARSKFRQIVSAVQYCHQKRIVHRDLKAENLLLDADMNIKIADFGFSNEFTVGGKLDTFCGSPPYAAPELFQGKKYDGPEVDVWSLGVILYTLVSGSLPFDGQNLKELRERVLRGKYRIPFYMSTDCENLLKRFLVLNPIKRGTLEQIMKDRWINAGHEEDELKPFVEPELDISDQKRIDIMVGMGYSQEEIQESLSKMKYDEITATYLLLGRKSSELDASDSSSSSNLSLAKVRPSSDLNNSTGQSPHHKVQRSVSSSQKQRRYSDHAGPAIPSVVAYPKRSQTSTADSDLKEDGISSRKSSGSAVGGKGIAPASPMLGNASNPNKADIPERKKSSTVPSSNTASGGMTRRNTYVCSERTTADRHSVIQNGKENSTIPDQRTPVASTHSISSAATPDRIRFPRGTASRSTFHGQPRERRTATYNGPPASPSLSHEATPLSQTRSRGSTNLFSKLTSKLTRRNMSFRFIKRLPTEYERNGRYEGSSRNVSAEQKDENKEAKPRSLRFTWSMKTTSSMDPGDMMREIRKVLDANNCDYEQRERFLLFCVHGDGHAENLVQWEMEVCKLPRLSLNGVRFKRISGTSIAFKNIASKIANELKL

Calcium/calmodulin-dependent protein kinase type II subunit delta (Homo sapiens), sequence (Q13557 whole entry): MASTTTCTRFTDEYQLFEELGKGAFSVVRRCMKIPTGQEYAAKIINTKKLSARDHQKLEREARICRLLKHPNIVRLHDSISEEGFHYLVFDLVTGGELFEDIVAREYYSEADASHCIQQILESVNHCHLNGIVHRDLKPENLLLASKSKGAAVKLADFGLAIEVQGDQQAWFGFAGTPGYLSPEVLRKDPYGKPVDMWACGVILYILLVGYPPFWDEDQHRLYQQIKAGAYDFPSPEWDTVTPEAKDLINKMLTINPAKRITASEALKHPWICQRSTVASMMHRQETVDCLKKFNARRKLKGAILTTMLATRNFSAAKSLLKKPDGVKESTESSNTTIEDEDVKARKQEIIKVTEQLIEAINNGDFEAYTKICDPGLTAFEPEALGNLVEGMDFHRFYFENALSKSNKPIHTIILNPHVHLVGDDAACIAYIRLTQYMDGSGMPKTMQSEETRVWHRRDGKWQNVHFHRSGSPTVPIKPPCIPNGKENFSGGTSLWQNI
Calcium/calmodulin-dependent protein kinase type II subunit alpha (Homo sapiens), sequence (Q9UQM7 whole entry): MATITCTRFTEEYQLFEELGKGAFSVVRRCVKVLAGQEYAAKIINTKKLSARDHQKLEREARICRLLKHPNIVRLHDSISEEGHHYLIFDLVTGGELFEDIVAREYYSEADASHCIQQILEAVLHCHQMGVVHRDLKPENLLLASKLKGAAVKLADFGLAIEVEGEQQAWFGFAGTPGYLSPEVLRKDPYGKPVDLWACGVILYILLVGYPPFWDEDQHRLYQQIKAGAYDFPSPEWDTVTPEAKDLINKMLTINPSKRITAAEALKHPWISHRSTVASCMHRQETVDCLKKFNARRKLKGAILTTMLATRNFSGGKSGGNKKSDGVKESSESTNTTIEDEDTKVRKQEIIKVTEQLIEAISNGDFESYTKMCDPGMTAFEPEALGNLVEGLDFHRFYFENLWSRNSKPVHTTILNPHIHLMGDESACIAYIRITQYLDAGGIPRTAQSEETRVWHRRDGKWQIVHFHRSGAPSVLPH
MAP kinase-activated protein kinase 2 (Homo sapiens), sequence (P49137 whole entry, looked up): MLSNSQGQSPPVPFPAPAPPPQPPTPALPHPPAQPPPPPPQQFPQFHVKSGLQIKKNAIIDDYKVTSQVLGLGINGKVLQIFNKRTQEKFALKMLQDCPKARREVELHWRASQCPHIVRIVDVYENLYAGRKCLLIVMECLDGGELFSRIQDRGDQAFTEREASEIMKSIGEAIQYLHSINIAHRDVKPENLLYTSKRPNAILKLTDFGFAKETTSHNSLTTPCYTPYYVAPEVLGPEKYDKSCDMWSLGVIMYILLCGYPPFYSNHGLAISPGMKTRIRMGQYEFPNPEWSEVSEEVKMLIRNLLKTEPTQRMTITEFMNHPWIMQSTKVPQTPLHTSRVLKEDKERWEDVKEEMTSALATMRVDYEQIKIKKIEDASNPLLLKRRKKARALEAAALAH

A word on the inhibition: it is the drop in the measured response relative to a control, in per cent. As to `COc1cc2ncn(-c3cc(OCc4ccccc4C(F)(F)F)c(C(=O)N(C)C)s3)c2cc1OC`, the inhibition in [1] was -0.49%; in [2], -1.72%; in test [3], 1.17%; in [4], 0.72%; in test [5], 3.28%; in [6], -1.48%. Also, the inhibition was 1.32% in test [7]; -0.7% in test [8]; -0.07% in test [9]; -0.75% in [10]; -1.63% in test [11]; -2.64% in test [12]. In addition, the inhibition was 3.14% in test [13]; -0.07% in [14]; -0.4% in test [15]; -1.65% in test [16]; 0.87% in [17]; 0.44% in [18]. Moreover, the inhibition was found to be 1.45% in test [19] and 0.15% in test [20].
In the case of `N#Cc1c(NC(=O)CN2CCOCC2)sc2c1CCCC2`, the inhibition in [1] is 4.63%; in [2] it was 3.07%; in test [3], 5.65%; in test [4], -1.76%; in [5], -1.41%; in [6] it was 1.74%. The inhibition in test [7] came to 5.06%; in test [8] it was 1.85%; in [9], 4.14%; in test [10], 5.34%; in test [11], 5.97%; in test [12], 2.25%. In addition, the inhibition in test [13] turned out to be 1.22%; in test [14], 2.32%; in [15], 2%; in [16] it was 3.68%; in test [17], 5.44%; in test [18], 4.32%. Further, the figures for the inhibition in test [19] and in [20] were 6.04% and 4.14%, respectively.
As for `CN(C)CCOc1ccc(-c2nc(-c3ccncc3)c(-c3ccc4c(c3)CC/C4=N\O)[nH]2)cc1`, the inhibition in [1] is 2.29%; in test [2] it was 1.28%; in [3], 1.23%; in test [4], 0.04%; in [5], -0.88%; in test [6], 2.48%. Further, the inhibition is 5.39% in [7]; 1.94% in [8]; 4.06% in test [9]; 3.99% in test [10]; 5.09% in test [11]; 0.7% in test [12]. Also, the inhibition in test [13] was determined as 1.55%; in test [14], 1.68%; in test [15], 2.27%; in test [16] it was 2.57%; in [17], 4.19%; in [18], 2.54%. The inhibition in test [19] stood at 3.97%; in test [20], 2.63%.
With `CCn1c(-c2nonc2N)nc2ccccc21`, the inhibition is 5.38% in [1]; 4.24% in [2]; 4.89% in [3]; -0.37% in test [4]; 1.93% in [5]; 6.35% in test [6]. Besides, the inhibition in [7] was 4.95%; in test [8] it was 0.53%; in [9], 1.9%; in test [10], 4.46%; in [11] it was 7.32%; in test [12], -0.38%. Further, the inhibition in [13] was -3.76%; in test [14], 0.79%; in test [15] it was 1.12%; in test [16] it was 3.15%; in test [17] it was 1.52%; in test [18], 2.03%. In addition, the values for the inhibition in test [19] and in [20] were 3.52% and 3.42%, respectively.
Turning to `CC(=O)Nc1cccc(C#Cc2cncnc2Nc2ccc(OCc3cccc(F)c3)c(Cl)c2)c1`, the inhibition in test [1] is 4.52%; in test [2], 4.28%; in [3] it was 3.37%; in test [4], 1.57%; in test [5], 3.24%; in [6], -1.89%. In addition, the inhibition in test [7] was -3.6%; in [8] it was -2.67%; in test [9], -1.77%; in [10] it was -6.34%; in [11] it was -5.4%; in test [12] it was 2.03%. Also, the inhibition in [13] was -0.73%; in test [14], -2.08%; in test [15] it was -2.08%; in [16], -4.18%; in test [17], -2.89%; in test [18], 1.42%. Moreover, the inhibition was determined as 0.83% in [19] and 3.81% in test [20].
As to `Nc1ncc(-c2cccc(S(N)(=O)=O)c2)c2scc(-c3ccc(F)c(Cl)c3)c12`, the inhibition was found to be 0.53% in test [1]; 3.74% in [2]; 2.95% in [3]; 1.75% in [4]; 1.03% in test [5]; 5.24% in test [6]. Further, the inhibition in test [7] turned out to be 2.44%; in [8], 3.46%; in test [9] it was 7.7%; in test [10], 5.41%; in test [11] it was 3.2%; in test [12], 0.41%. Also, the inhibition in [13] was 0.61%; in [14], 1.76%; in test [15], 1.12%; in [16] it was 6%; in test [17], 15.7%; in test [18], 3.57%. Also, the results for the inhibition in [19] and in test [20] were 5.62% and -0.65%, respectively.
`COc1ccc(-c2cc3c(N)ncnc3o2)cc1`: the inhibition in test [1] is -0.48%; in [2], -0.8%; in test [3], -0.85%; in test [4] it was 0.63%; in test [5], -1.72%; in [6], 0.13%. Moreover, the inhibition is 2.78% in test [7]; -1.09% in [8]; 3.25% in [9]; -1.84% in [10]; -3.05% in test [11]; -1.82% in test [12]. Besides, the inhibition in [13] was 0.37%; in [14] it was -1.21%; in test [15], -0.76%; in [16] it was -1.27%; in test [17], -1.91%; in test [18] it was 0.03%. The inhibition in test [19] is 2.81%; in test [20], -1.55%.
